# An excerpt weighted towards active compounds, which were near 2.2% of everything screened.
# TDP43 rescue = qHTS of TDP-43 Inhibitors; TDP-43 expressing yeast growth rescue, BacTiter-Glo, 24 h; Potency, µM (series often up to 46.1 µM), inactives show at the top dose growth rescue (activation), hits mostly activators; hit rate 1.8% among 410,000; AID 652104, 2013; note: % of control where 0% means no effect; nearly all actives have a fitted effect of over 50% in size
#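 Yeast cells expressing TDP-43 under galactose induction are exposed to compounds for 24 hr at 30 deg C. BacTiter-Glo luminescence measures growth, so protective compounds score as activators.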
# FUS suppressor = qHTS for Suppressors of FUS Proteinopathy: Primary screen using FUS-linked yeast assay | S. cerevisiae FUS-expressing, growth rescue, OD600, 24 h | hit rate 0.24% among 390,000 | Potency, µM (series often up to 76.6 µM), actives largely listed as activators;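 note: plate controls were DMSO vehicle for no effect and reference control for full effect; nearly all actives have a fitted effect of over 55% in size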
#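 Yeast expressing FUS under galactose induction, OD 0.005 in 2% galactose medium; compounds in a dilution series, 24 h at 30C. Growth rescue by absorbance at 600 nm; CP55940 positive control, DMSO negative.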
# Mito fusion act = qHTS Assay for Small Molecule Inhibitors of Mitochondrial Division or Activators of Mitochondrial Fusion; S. cerevisiae fusion-defective mutant growth rescue, CellTiterGlo 48 h; Potency, µM (titrated, usually from 46.1 µM), for inactives: at the highest dose growth rescue (activation), usual class: activators; hit rate 0.23% among 320,000; AID 485298, 2010; note: % of control where 0% means no effect; nearly all actives have a fitted effect of over 45% in size
#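 Read-out: ATP-based luminescence (CellTiterGlo, 10 min ambient) reporting growth of fusion-defective ts yeast after 48 hours at 37C on glycerol/ethanol YPEG medium in the presence of compound.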
# aSyn yeast inh = qHTS of alpha-syn Inhibitors; Potency, µM (top dose mostly 46.1 µM), inactives show at the highest dose growth rescue (activation), hits mostly activators; AID 652106, 2013; Yeast expressing alpha-synuclein, growth rescue, BacTiter-Glo, 24 h; hit rate 0.14% among 370,000; note: % of control where 0% means no effect; nearly all actives have a fitted effect of over 65% in size
#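 Rescue of yeast growth: cells expressing toxic alpha-synuclein, induced in galactose at OD600 0.02, incubated with compound 24 h at 30 C. ATP luminescence quantified growth; inhibitors of toxicity appear as activators.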
# Abeta yeast res = qHTS for compounds that reverse cellular toxicity of Amyloid beta (A-beta) peptide in yeast: Primary Screen. hit rate 0.063% among 410,000. yeast expressing A-beta42, growth rescue, OD600, 48 h; response scale: 0% DMSO, 100% iron-clioquinol control. Potency, µM (highest dose often 46.1 µM), actives largely listed as activators; note: nearly all actives have a fitted effect of over 55% in size
#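 Yeast A-beta toxicity model in growth medium with pinned compounds, 48 h at 30 C; growth read as absorbance at 600 nm. Normalized to FeCl3/clioquinol equimolar mix (positive) and DMSO (negative).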
# Active calls of the source: *; i = inactive; ? = inconclusive; nt = not tested or not shown; [ ] = dose if it differs, or a comment. Calls come from the whole dose curve; as a rule, active = well fitted curve in the direction sought with a large enough effect; inconclusive = small, poorly fitted or top-dose-only effect, or another doubt; inactive = no such curve, though single readings can be large; an effect the other way counts as inactive or inconclusive. Potency is the fitted concentration of half-maximal effect.
SMILES,TDP43 rescue,FUS suppressor,Mito fusion act,aSyn yeast inh,Abeta yeast res
Cc1cc(C(=O)OCn2nnc3ccccc3c2=O)c(C)o1,14µM*,i,6%,21%,?
O=C1c2ccccc2C(=O)N1CCc1csc(-c2ccccc2)n1,13µM*,i,10%,?,i
Cc1cccc(OCC(=O)Nc2ccc3c(c2)OCCO3)c1,18µM*,i,10%,-2%,i
Cc1ccc(CN2CCN(/N=C\C(Br)=C\c3ccccc3)CC2)cc1,13µM*,i,?,2%,i
CCn1cc2c(n1)-c1c(oc(C(=O)Nc3cccc(C(F)(F)F)c3)c1C)CC2,9%,i,nt,nt,i
CCOc1nc(Nc2ccc(Cl)cc2)nc(OCC)n1,11µM*,i,-10%,-2%,i
CCCN1Cc2cccc(C(=O)Nc3ccc(C)cc3)c2C1=O,8%,i,2%,-7%,i
CCC(c1nnnn1C1CCCC1)N1CCN(c2ccccc2F)CC1 (stereo not drawn),2%,i,16%,9%,i
N#Cc1c(Cl)cccc1N1CCSCC1,?,i,nt,10%,i
CN(CCO)c1ccc2c(c1)Oc1ccccc1CN(Cc1cn(Cc3ccc(F)cc3)nn1)S2(=O)=O,nt,i,nt,nt,nt
Cc1cccc(COc2ccccc2C(=O)N(C)CC(=O)Nc2cccc(F)c2)c1,25µM*,i,?,0%[1.84 µM],i
CCn1c(=O)c2cc(C(=O)N(C)c3ccc(OC)cc3OC)sc2c2ccccc21,19%,2µM*,29%,-1%,i
Cc1ccc(SCC(=O)NNC(=O)c2ccccc2)c(C)c1,4%,i,-11%,5%,i
Cc1cc(C)c2c(-n3cccc3)c(C(=O)NCCc3ccccc3)sc2n1,19%,i,nt,nt,i
O=C(Nc1ccc(Nc2ccccc2)cc1)c1ccc(Br)o1,-44%,nt,20%,19%,i
O=C(N/N=C\c1ccc(Cl)s1)C1COc2ccccc2O1 (stereo not drawn),18µM*,i,1%,1%,?
Cc1cccc(CNC(=O)C2CCN(S(=O)(=O)c3ccc4c(c3)CCCN4C(=O)C3CCC3)CC2)c1,3%,28µM*,nt,nt,i
O=C(CSc1ccc(-c2ccco2)nn1)Nc1ccccc1F,28µM*,i,6%,7%,i
Nn1c(SCC(=O)Nc2nccs2)nnc1-c1cc(-c2ccccc2)n[nH]1,nt,i,nt,nt,nt
CC(C)(C)c1cc(NS(=O)(=O)c2ccc3c(c2)OCCO3)on1,13µM*,i,-6%,-2%,?
O=C1COc2ccccc2N1Cc1ccccc1Cl,22µM*,i,18%,15%,i
COc1cccc(N/C(SC)=C(/C#N)C(=O)NCc2cccs2)c1,14µM*,i,-8%,-5%,i
O=C(c1ccc(F)cc1)C1CCN(C(=O)c2c(F)cccc2F)CC1,?,i,2%,10%,?
COc1cccc(/C(C)=N/NS(=O)(=O)c2ccc(Cl)cc2)c1,-13%,i,2%,1%,i
CC1CCC(C(O)(C(=O)O)C2CCCCC2)CC1C (stereo not drawn),18µM*,nt,nt,14%,i
SMILES,TDP43 rescue,FUS suppressor,Mito fusion act,aSyn yeast inh,Abeta yeast res
CCC(=O)N1CCc2cc(Br)cc(S(=O)(=O)CCC(=O)N(C)c3cccc(C)c3)c21,?,i,-1%,nt,i
CC(C)C(=O)NC(c1ccc(Cl)cc1Cl)c1ccc2cccnc2c1O (stereo not drawn),25µM*,i,5%,?,i
S=C1NCN(Cc2cccnc2)CN1Cc1ccccc1,8%,i,-6%,2%,i
COC(=O)c1cc2sc(Cl)cc2n1Cc1nc(-c2ccccc2F)oc1C,16%,i,nt,nt,i
COc1ccc(N2CCN(C(=O)c3nc(SC)ncc3Cl)CC2)cc1,20µM*,i,nt,nt,i
Cc1ccc(S(=O)(=O)Nc2ccc(SC(F)F)cc2)c(C)c1,-65%,nt,?,18µM*,i
COc1ccc(Cn2ccc3ccc(-c4ccc5ccn(Cc6ccc(OC)cc6)c5c4)cc32)cc1,nt,i,nt,nt,nt
O=C(Nc1cccc2ccccc12)c1cnn2c1NC(=C1CC1)C=C2C(F)F,nt,nt,nt,-6%,nt
C=CCNC(=O)N1CCc2[nH]c3ccc(F)cc3c2C1,13%,i,7%,-1%,i
Cc1nc(N2CCN(C(=O)c3ccco3)CC2)c(C#N)c2c1CCCC2,?,i,?,7%,i
Cc1ccccc1OCC(=O)Nc1ccc2c(c1)OCCO2,?,i,-4%,0%,i
C=CCN1C(=O)[C@@H](CC(=O)N2CCCC2)[C@]2(C(=O)OC)CCCCC=C12,nt,i,nt,nt,nt
Cc1ccc(Cl)cc1-n1c(=O)cc(N2CCN(c3ccc(F)cc3)CC2)[nH]c1=O,19%,i,nt,nt,i
CCCC(c1nnnn1C1CCCC1)N1CCN(c2ccccc2F)CC1 (stereo not drawn),-31%,i,8.9µM*,-13%,i
CCN1C(=NCc2cccc(Cl)c2)N[C@@H](c2cccc(C(F)(F)F)c2)C(C(=O)OC)=C1C,nt,nt,nt,0%,nt
O=C(O)c1ccc(CN2C(=O)CSC2=S)cc1,18µM*,i,-15%,13µM*,i
COc1ccccc1OCCNC(=O)C(=O)c1c[nH]c2ccccc12,?,i,8%,12%,i
COc1cc(OC)c(OC)cc1/C=C1\CC(C)C/C(=C\c2cc(OC)c(OC)cc2OC)C1=O (stereo not drawn),18%,25µM*,1%,-13%,i
Cc1ccc(S(=O)(=O)Nc2ccc3c(c2)C(=O)N([C@H](C)CO)C[C@H](C)[C@H](CN(C)C(=O)Nc2cccc4ccccc24)OCCCC[C@@H](C)O3)cc1,?,13µM*,nt,6%,i
COc1ccccc1NC(=S)NCCSc1ccc(Cl)cc1,0%,nt,21%,-8%,i
CC(C)c1ccc([C@@H]2O[C@H](CCc3ccccc3)Cc3[nH][nH]c(=O)c32)cc1,16µM*,?,nt,1%,i
Cc1ccc(/C=C/C(=O)N2CC(C)CC(C)C2)o1 (stereo not drawn),25µM*,i,-2%,8%,i
